An excerpt weighted towards active compounds, which were near 11% of everything screened.
L major viab = reduces viability of Leishmania major promastigotes | AID 1063 | inhibition, % at 10 µM | resazurin fluorescence viability | hit rate 9% among 200,000; in the data active means inhibition above about 50%;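 further: promastigotes grown with compound for 44 hours at 28 °C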
Autophagy HCS = alters autophagy in cells; MEF GFP-LC3 puncta imaging; test concentration mostly 10 µM; calls only at 10 µM (by protocol); hit rate 0.98% among 190,000;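 active means percentage of spot-positive cells more than 3 SD above its plate mean, without a fluorescence outlier flag or 80% toxicity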;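 further: spot-positive cell cutoff set from DMSO-treated cells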
Ins promoter up = MIN6 insulin promoter up-regulation. MIN6 insulin promoter-GFP reporter, high-content imaging; active compounds read high. z-score at 5 µM. hit rate 0.3% among 190,000;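 active means z-score above 3 at 5 µM with at least 500 cells counted in the well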
INS promoter inh = TRM-6 insulin promoter activity inhibition; TRM-6 cells (human fetal islet line), insulin promoter-eGFP reporter, imaging; reporter expression induced with tamoxifen; inhibition, % at 2 µM; hit rate 0.9% among 130,000; AID 1273;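 active means inhibition above the mean plus 3 SD, with well images judged a real hit on visual review, cut at about 60% in these data, passing the limit was not always enough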
WT yeast gro inh = growth inhibition of WT yeast, mitochondrial fusion screen. hit rate 2.1% among 190,000. mitochondrial fusion phenotypic screen, WT strain. inhibition, % at 10 µM; in the data active means inhibition above about 58%; tested in S. cerevisiae
An asterisk follows results filed as active; i = inactive; nt = no result shown; + = active, no number.

SMILES	L major viab	Autophagy HCS	Ins promoter up	INS promoter inh	WT yeast gro inh
Cc1nc2ccc(NC(=O)Cc3cccc(F)c3)cc2s1	62*	i	-0.12	nt	47
CN(Cc1ccccc1F)c1nc(-c2cccs2)nc2ccccc12	79*	i	0.04	-3	45
Cc1nc(=O)c(-c2ccccc2)c(C)n1CCCCCC(=O)O	-4	i	nt	-19	83*
O=C(c1ccc(Cn2c(=S)[nH]c3ccc(N4CCOCC4)cc3c2=O)cc1)N1CCN(c2ccc(F)cc2)CC1	96*	i	nt	nt	-4
O=C(Nc1nc2ccsc2c(=O)s1)C1CCC1	nt	nt	-0.2	nt	nt
C#CCNC(=O)C1=C[C@@H](c2ccc(Br)cc2)C[C@@H](OCCCCO)O1	4	i	-0.37	nt	8
CCN(CC)CCCn1c(C)cc2c(c1=O)C(c1cc(OC)c(OC)cc1OC)C(C#N)=C(N)O2 (stereo not given)	-1	i	0.57	-30	5
NS(=O)(=O)c1ccc(NCc2cc(Cl)ccc2OCc2ccc(F)cc2)cc1	54*	i	-0.12	0	13
O=C(NCCN1CCOCC1)c1csc2c1CCCC2	3	i	-0.45	0	3
COc1ccc2cc(C(=O)NCC(=O)O)sc(=O)c2c1OC	-3	i	-0.74	29	-2
CCOC(=O)C1(Cc2ccccc2Cl)CCN(Cc2csc(C(C)=O)c2)CC1	90*	i	nt	10	20
C/C(=N/NC(=S)Nc1cccc(C)c1)c1cccc([N+](=O)[O-])c1	-6	i	-0.52	21	56
Cc1ccc(N2C(=O)c3ccccc3C2Nc2cccnc2)nc1 (stereo not given)	69*	nt	nt	nt	-7
CN(C)c1ccc(N=Cc2ccco2)cc1	71*	i	-3.6	64	6
COc1cccc(C(=O)Nc2nc(-c3ccccc3)c(-c3ccccc3)o2)c1	6	i	nt	14	74*
Cc1cc(C)nc(N2CCC(C(=O)NCCc3ccc(Cl)cc3)CC2)n1	11	i	nt	24	10
N#Cc1sc2nc(-c3cccs3)cc(-c3ccc(Cl)cc3)c2c1N	2	+	-0.14	nt	23
CC1CCN(C(=O)COc2cccc3c2CCN(C)C3=O)CC1	-5	i	-0.1	-127	-16
CCCCC(=O)OCC(=O)c1[nH]c(C)c(C(C)=O)c1C	-9	i	-1.1	nt	-3
Cc1ccc(S(=O)(=O)c2c(N)n(CCCO)c3nc4ccccc4nc23)cc1	73*	i	-0.31	-79	-1
CCOc1cc(N2CCOCC2)c(OCC)cc1NC(=S)NCCCOC	-10	i	-0.77	15	-11
COc1ccc(C(=O)NCc2ccc3c(c2)OCO3)cc1S(=O)(=O)NCc1ccc(Cl)cc1	61*	i	nt	-42	-2
c1nc(NC2CCCCCC2)c2[nH]cnc2n1	29	i	0.49	70*	-13
O=C(CN1CCCC1)N/N=C/c1ccc(-c2cccc(Cl)c2)o1	100*	i	2.6	nt	2
COc1ccc2nc(C)cc(Nc3ccc(N4CCOCC4)cc3)c2c1	51*	i	-1.1	-9	17
SMILES	L major viab	Autophagy HCS	Ins promoter up	INS promoter inh	WT yeast gro inh
C=CCn1c(SCC#N)nnc1-c1ccc2ncccc2c1	nt	nt	-0.02	nt	nt
C=CCn1c(SCc2csc(C)n2)nc2sc3c(c2c1=O)CCCC3	0	i	1.4	71*	70*
Cc1ccc2[nH]c(=O)c(CN(Cc3ccccc3)Cc3nnnn3C3CCCC3)cc2c1	53*	i	-1.1	nt	25
COc1ccc(NC(=O)/C=C/c2ccccc2[N+](=O)[O-])c(OC)c1	-1	i	0.25	nt	10
COc1ccc(Cc2nnc(Nc3ccc4c(c3)OCCO4)[nH]c2=O)cc1	-9	i	-0.09	nt	4
O=C(COC(=O)c1ccccc1Sc1ccc(C(F)(F)F)cc1[N+](=O)[O-])NC(=O)NC1CCCC1	18	i	1.8	-13	13

Assay outcomes: PubChem, several laboratories
